Several values for one entry are separate records, joined by “and”; a condition that tells them apart may be missing. Equal values may be shown once. Inconclusive results are not listed. A call without a number means that no potency is given here. Unmarked numbers belong to inactive results. Activity calls are given as the source filed them. Calls follow the shape of the dose curve; as a rule, active = well fitted cell-killing curve with a large enough effect in the repeat runs; inconclusive = weak or mixed curves; inactive = no such curve, though single readings can be large or run the other way.
Potency is read from the fitted curve at half-maximal effect.

The assay in a line: qHTS assay for identifying genotoxic compounds that show differential cytotoxicity against isogenic chicken DT40 cell lines with known DNA damage response pathways - Rad54/Ku70 mutant cell line (AID 743015). Also: nearly all actives have a fitted effect of over 60% in size. The conditions noted are these: DT40 Rad54/Ku70 mutant viability, CellTiter-Glo, 40 h; series mostly up to 66.8 µM. An excerpt: National Center for Advancing Translational Sciences [NCATS]
NIH Chemical Genomics Center [NCGC]
U.S. Environmental Protection Agency [EPA]
National Institutes of Environmental Health Sciences [NIEHS]
National Toxicology Program [NTP]
U.S. Food and Drug Administration [FDA]
DNA repair pathways play a critical role in cellular homeostasis by repairing DNA damage induced by endogenous processes and xenobiotics. Isogenic chicken DT40 cell lines deficient in different DNA repair pathways can be used to identify genotoxic compounds and aid in characterizing the nature of the DNA damage induced. Two DNA repair-deficient cell lines with disrupted genes, Rad54/Ku70 or Rev3, were used to screen the Tox21 10K compound library. Possible genotoxicity was based on the presence of a significant increase in cytotoxicity in one or more of the DNA repair-deficient cell lines compared to that observed in the parental DNA repair-proficient cell line. CellTiter Glo viability assay (Promega, Madison, WI) was used to measure cell viability in these cells after compound treatment. This assay includes the data from the Rad54/Ku70 mutant cell line.
Tox21 Assay Protocol Summary:
300 DT40 mutant cells in 5 uL/well were dispensed into white, solid-bottom 1536-well plates using a Multidrop Combi (ThermoFisher Scientific, Waltham, MA) dispenser. After the assay plates were incubated at 37 C/5% CO2 for approximately 0.5 hour, 23 nL of compounds dissolved in DMSO, positive controls or DMSO only was transferred into the assay plate by a pintool work station (Kalypsys, San Diego, CA). The assay plates were incubated at 37 C/5% CO2 for 40 hours. After 5 uL per well of CellTiter-Glo reagent was added into each well of the assay plates, the plates were incubated for 30 min at room temperature and the luminescence intensity of the plates was measured using a ViewLux (PerkinElmer, Shelton, CT) plate reader.
Background: In qHTS, concentration-response curves come from the screen itself.
On to `c1ccc2c(c1)cc1ccc3cccc4ccc2c1c34`, for which the Potency entry was “inactive”. The same measure, in the same setting: as for `c1ccc(N=NNc2ccccc2)cc1`, the figure is 63.3 µM (active); as for `N#Cc1sc2c(=O)c3ccccc3c(=O)c=2sc1C#N`, 0.77 µM (active).

For the compound `COC(=O)c1ccccc1S(=O)(=O)NC(=O)Nc1nc(C)nc(OC)n1`, the Potency entry is “inactive”. The same measure, in the same setting: as for `CC(C)[C@@H](Nc1ccc(C(F)(F)F)cc1Cl)C(=O)OC(C#N)c1cccc(Oc2ccccc2)c1` (stereo not given in full), the entry is “inactive”. The same measure, in the same setting: under `CCOP(=S)(NC(C)C)Oc1ccccc1C(=O)OC(C)C` (stereo not given) stands 17.2 µM (active); under `CCO/N=C(\CC)C1=C(O)CC(c2c(C)cc(C)cc2C)CC1=O` (stereo not given), 62.5 µM (active); under `CC(C)Br`, “inactive”. Still for that read-out and setting: as for `O=C(NC(=O)c1c(F)cccc1F)Nc1ccc(Oc2ccc(C(F)(F)F)cc2Cl)cc1F`, the figure is 3.86 µM (active). Regarding `CCC1COC(Cn2cncn2)(c2ccc(Cl)cc2Cl)O1` (stereo not given), the Potency was 19.3 µM (active). The same measure, in the same setting: under `CSC(=O)c1c(C(F)F)nc(C(F)(F)F)c(C(=O)SC)c1CC(C)C` stands 30.5 µM (active); under `O=c1[nH]c(Cl)c(Cl)cc1Cl`, “inactive”. For `CCCCc1ccccc1`, the Potency result was “inactive”. On the same count and under the same terms, as for `N#Cc1c[nH]cc1-c1cccc2c1OC(F)(F)O2`, the figure is 13.7 µM (active).

Turning to `ClC1=C(Cl)[C@]2(Cl)[C@H]3[C@H]([C@@H]4C=C[C@H]3C4)[C@@]1(Cl)C2(Cl)Cl`, the Potency entry is “inactive”.

For `N#CCCl`, the Potency result was “inactive”. Regarding `Oc1cc(Cl)cc(Cl)c1`, the Potency is 61.8 µM (active). In the case of `O=P(Cl)(Cl)Cl`, the Potency entry is “inactive”. As for `CNC(C)(C)Cc1ccccc1`, the Potency result was “inactive”. The same measure, in the same setting: as for `CC1CCCC1`, the entry is “inactive”. The same measure, in the same setting: under `N#CC(C#N)=NNc1cccc(Cl)c1` stands 2.43 µM (active). For the compound `O=C(Nc1ccc(F)cc1F)c1cccnc1Oc1cccc(C(F)(F)F)c1`, the Potency entry was “inactive”. Turning to `CNN`, the Potency result was “inactive”. On the same count and under the same terms, under `Clc1cc(Cl)c(-c2cc(Cl)c(Cl)cc2Cl)cc1Cl` stands “inactive”; under `COc1c2c(cc3c1OCO3)CCN(C)C2`, “inactive”; under `C=Cc1cccc(CCl)c1`, “inactive”. On the same count and under the same terms, as for `C[C@]12C/C(=C/O)C(=O)C[C@@H]1CC[C@@H]1[C@@H]2CC[C@@]2(C)[C@H]1CC[C@]2(C)O`, the figure is 13.3 µM (active) and 15.5 µM (active); as for `c1cc[n+]2c(c1)-c1cccc[n+]1CC2`, 2.37 µM (active). Consider `CC(C)N(C(=O)CCl)c1ccccc1`, for which the Potency was 9.69 µM (active) and 7.7 µM (active).

For `O.O.O.O=C([O-])[C@H]([O-])[C@@H]([O-])C(=O)[O-].O=C([O-])[C@H]([O-])[C@@H]([O-])C(=O)[O-].[K+].[K+].[Sb+3].[Sb+3]`, the Potency is 3.46 µM (active). Consider `CC(=O)[O-].CC(=O)[O-].CC(=O)[O-].[Sb+3]`, for which the activity change, negative = cytotoxicity was -0.679% [at 8.55 µM]. For the compound `O=[N+]([O-])[O-].[Tl+]`, the Potency is 1.09 µM (active). Regarding `O=[N+]([O-])c1ccc(CCl)cc1`, the Potency entry was “inactive”. Still for that read-out and setting: as for `O=S1(=O)OCC2C(CO1)C1(Cl)C(Cl)=C(Cl)C2(Cl)C1(Cl)Cl` (stereo not given), the figure is 27.3 µM (active); as for `CNC(=O)/C=C(\C)OP(=O)(OC)OC`, “inactive”; as for `O=C(N[C@@H]1N=C(c2ccccc2F)c2cccc3c2N(CC3)C1=O)c1cc2ccccc2[nH]1`, 21.1 µM (active). On the same count and under the same terms, under `CCC(C)Nc1c([N+](=O)[O-])cc(C(C)(C)C)cc1[N+](=O)[O-]` (stereo not given) stands “inactive”.

For the compound `CC(=O)O.CC(=O)O.CC(=O)O.CC(=O)O.CC(=O)O.CC(=O)O.CC(=O)O.O.O.[Cr].[Cr].[Cr]`, the Potency result was “inactive”. On the same count and under the same terms, under `O=S(=O)(NS(=O)(=O)C(F)(F)F)C(F)(F)F` stands “inactive”.

As to `OCC(Br)CBr` (stereo not given), the Potency result was “inactive”.

Values taken from PubChem BioAssay (Tox21).
